This is a sample that favours compounds with a hit; in the whole collection about 7.5% have one here.
TSHR antag: human thyrotropin receptor antagonism; P16473; TSHR-expressing cells, TSH-stimulated cAMP HTRF, 2 h; active compounds read low; activity change, negative = inhibition, % at 11.5 µM; 330,000 compounds, 0.2% hits;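 active = activity change below a set negative limit, meaning inhibition stronger than a set level, cut at about -70% in these data; inconclusive = activity change between two set negative limits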
Target sequence (P16473 whole entry, looked up): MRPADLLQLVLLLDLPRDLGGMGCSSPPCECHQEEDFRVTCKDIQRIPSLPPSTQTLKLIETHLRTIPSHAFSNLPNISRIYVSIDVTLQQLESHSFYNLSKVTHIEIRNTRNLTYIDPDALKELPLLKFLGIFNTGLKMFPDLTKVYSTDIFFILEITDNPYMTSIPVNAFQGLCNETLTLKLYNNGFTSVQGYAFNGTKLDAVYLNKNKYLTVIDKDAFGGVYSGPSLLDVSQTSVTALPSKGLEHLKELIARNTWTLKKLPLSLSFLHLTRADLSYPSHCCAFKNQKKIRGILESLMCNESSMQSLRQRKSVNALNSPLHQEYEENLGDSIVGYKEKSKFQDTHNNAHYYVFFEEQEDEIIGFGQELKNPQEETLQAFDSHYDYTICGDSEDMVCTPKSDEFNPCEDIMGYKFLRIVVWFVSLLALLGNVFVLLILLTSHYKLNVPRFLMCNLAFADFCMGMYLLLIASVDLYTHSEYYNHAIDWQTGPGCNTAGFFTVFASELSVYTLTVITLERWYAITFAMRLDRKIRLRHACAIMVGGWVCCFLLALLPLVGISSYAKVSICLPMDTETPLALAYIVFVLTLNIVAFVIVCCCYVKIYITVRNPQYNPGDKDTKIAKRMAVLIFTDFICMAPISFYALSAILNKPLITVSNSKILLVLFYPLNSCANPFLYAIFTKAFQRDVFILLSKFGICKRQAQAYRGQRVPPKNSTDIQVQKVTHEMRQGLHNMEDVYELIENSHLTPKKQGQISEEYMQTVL
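Cell-based HTRF cAMP assay; TSHR cells + compound, TSH EC80 (4nM final), 2 h, 37 deg C. Lysis with anti-cAMP cryptate and cAMP-d2, 30 min RT, read 665/620 nm.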
B2AR arrestin: agonists driving beta-arrestin recruitment to human beta2-adrenergic receptor | 330,000 compounds, 0.02% hits | Potency, µM (top dose mostly 46.1 µM), without a hit: at the top dose activation, actives largely listed as activators | P07550 | beta-arrestin recruitment to beta2AR, cell-based reporter | AID 492947;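 note: potency is the fitted concentration of half-maximal effect; 0% = DMSO controls and full agonism = EC100 isoproterenol or metaproterenol; nearly all actives have a fitted effect of over 65% in size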
RORg inh: blocks mouse ROR gamma transcriptional activity; 310,000 compounds, 5.4% hits; Drosophila S2 Gal4-RORgamma UAS-luciferase reporter, 20 h; Potency, µM (titrated, usually from 53.6 µM), for the others: at the highest dose activity change, negative = inhibition, most hits filed as inhibitors; P51450; note: potency is the fitted concentration of half-maximal effect; nearly all actives have a fitted effect of over 60% in size
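Luciferase reporter read in Schneider cells carrying Gal4-RORγ (mouse) and UAS-Photinus luciferase; cells given compound 1 h before 700 uM copper sulfate induction, then incubated 20 h at ambient temperature.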
ELG1 DNA repair: blocks ELG1-dependent DNA repair in HEK293T cells; 330,000 compounds, 2.3% hits; Potency, µM (titrated, usually from 46.1 µM), without a hit: top-dose activity change, negative = inhibition, most hits filed as inhibitors; HEK293T ELG1-luciferase reporter, luminescence, 16 h; DNA damage induced by 5-fluorouridine; AID 504467; note: potency is the fitted concentration of half-maximal effect; nearly all actives have a fitted effect of over 55% in size
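Luminescence from the luciferase reporter, measured 30 min after ONE-Glo reagent at room temperature, was the read-out. Beforehand, 2,000 cells per well were exposed for 16 hr at 37 °C to 5-fluorouridine together with compound or vehicle.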
VP16 counter: Gal4-VP16 reporter inhibition counter-screen; Drosophila S2 Gal4-VP16 UAS-luciferase, luminescence, 20 h; 310,000 compounds, 3.5% hits; Potency, µM (titrated, usually from 53.6 µM), for inactives: at the highest dose activity, negative = inhibition, most hits filed as inhibitors; AID 2546;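 note: Gal4-VP16 expression switched on by copper sulfate through the metallothionein promoter; potency is the fitted concentration of half-maximal effect; nearly all actives have a fitted effect of over 50% in size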
* marks the source's active call; other numbers are inactive results; ? = inconclusive; / = no result shown; ! = not confirmed by another sample; [ ] = dose if it differs, or a comment. Unless noted, calls come from the whole dose curve; as a rule, active = well fitted curve in the direction sought with a large enough effect; inconclusive = small, poorly fitted or top-dose-only effect, or another doubt; inactive = no such curve, though single readings can be large; an effect the other way counts as inactive or inconclusive. Unless noted, % is set by controls: 0 for no effect and ±100 for the full control effect.

SMILES	TSHR antag	B2AR arrestin	RORg inh	ELG1 DNA repair	VP16 counter
O=C(NCC(c1cccnc1)N1CCN(c2ccc(F)cc2)CC1)OCc1ccccc1 (centres undefined)	4	-1%	13µM*	?	?
Cc1cccc(N(CC(=O)NCCSc2nc3ccccc3s2)S(=O)(=O)c2ccccc2)c1	6	0%	?	16µM*	10%
Cc1snnc1C(=O)NC(=S)Nc1ccccc1	-6	0%	4.5µM*	0%	5.6µM*
CCCCn1c(C)cc2c(c1=O)C1O[C@](CCCC)(Cc3cc(C#N)ccc31)O2	/	-1%[9.22 µM]	-7%[10 µM]	/	-12%[10 µM]
CC1CCC(C(=O)O)NC1c1ccc(C#CCN(C)C)cc1 (centres undefined)	/	/	-19%[10 µM]	/	9%[10 µM]
N=C1S/C(=C\c2ccc(O)cc2)C(=O)N1c1ccc(F)cc1	36	0%	2.5µM*	14%	2.8µM*
COc1cccc(/C=C/C(=C2/C(=O)N(c3ccccc3)N=C2C)c2ccc(Br)cc2)c1OC	-4	0%	-3%	-1%	1%
O=[N+]([O-])c1ccc(N2CCN(S(=O)(=O)c3ccccc3)CC2)cc1NCCN1CCOCC1	0	0%	?	26µM*	-8%
CC(CC(=O)NNC(=O)c1cccc(Cl)c1)c1ccccc1 (centres undefined)	0	0%	22%	14%	22%
CCCC[C@@H]1C[C@H]1C(NC(=O)c1ccccc1)c1ccc(-c2ccccc2)cc1 (some centres undefined)	/	/	6%	/	6%
O=C(CCc1ccc(S(=O)(=O)N2CCOCC2)cc1)Nc1nc(COc2ccccc2)cs1	-42	0%	-39%	21µM*	?
COc1ccc(Cc2nc3ccccc3n2CC(=O)N/N=C/c2ccc(O)cc2)cc1OC	6	0%	11%	0%	-5%
O=C(N/N=C/c1ccc(Br)s1)c1ccccc1[N+](=O)[O-]	19	0%	2.5µM*	-16%	6.3µM*
CC1CC(C)(C)NC(=S)N1CC(=O)NCc1ccc(Cl)cc1 (centres undefined)	0	0%	11µM*	10%	?
COc1cccc(/C=N/NC(=S)NCc2ccco2)c1OC	2	5%	3.5µM*	?	?
Cc1ccc(-n2cc(CN3CCNC(=O)CC3)c(-c3cccc(C)c3)n2)cc1	10	-1%	-4%	-17%	6%
CCCCCCCCCCCCCCCCCCOC[C@@H](O)COP(=O)([O-])OCC[N+](C)(C)C	/	/	25%	/	2%
Cc1cc(C(=O)NC2CCCc3c2cnn3-c2cccc(C)c2C)n(C)n1 (centres undefined)	-44	0%	?	-4%	2.2µM*
Cc1ccccc1NC(=S)NC(C)C(c1cccs1)N1CCOCC1 (centres undefined)	2	-2%	2.8µM*	0%	22µM*
O=C(NC1CCCCC1)C(c1ccc2ncccc2c1)N(Cc1cccs1)C(=O)c1cccs1 (centres undefined)	-21	-1%	-1%	16µM*	-9%
COC(=O)c1cccc2c1-c1ccccc1/C2=N\NC(N)=O	10	-1%	-34%	?	-9%
Cc1ccccc1Nc1nc2ccccc2n1C(C)C	7	0%	10µM*	-1%	-4%
COC(=O)C#CC(=O)OC	/	/	19%	/	-10%
Cc1n[nH]c(=O)[nH]c1=O	/	/	4%[16.9 µM]	/	4%[17 µM]
COc1cccc([C@@H]2Oc3ccc(OC)cc3C(=O)[C@H]2OC(=O)NS(=O)(=O)c2ccc(F)cc2)c1	/	/	-40%	/	7%
SMILES	TSHR antag	B2AR arrestin	RORg inh	ELG1 DNA repair	VP16 counter
CN1/C(=C\C(=O)COC(=O)CN2C(=O)C3CC=CCC3C2=O)C(C)(C)c2ccccc21 (centres undefined)	-18	1%	?	-19%	4.5µM*
CCn1ccnc1CN1CCc2c([nH]c3ccccc23)C1CC(C)C (centres undefined)	1	-1%	3.2µM*	23µM*	7.9µM*
O=C(NC(=S)Nc1ccc2[nH]ncc2c1)c1ccccc1	27	0%	3%	?	-25%
C/C(=N\NC(=S)Nc1c(C)cccc1C)c1ccc(OC(F)F)cc1	0	0%	3.2µM*	?	5.6µM*
CCCc1cc(=O)oc2c(CNc3ccc(OCC)cc3)c(O)ccc12	-6	0%	-23%	-28%	0%
c1ccc2c(c1)CC/C2=N/Nc1nc2ccccc2[nH]1	0	0%	1.1µM*	?	5.6µM*
